Assay [1] deals with Plasmodium falciparum Sir2 (PF13_0152, Sir2A). Briefly: Plasmodium falciparum Sir2A binding compounds – biochemical, small-molecule microarray, 635 nm fluorescence, primary screen (AID 1098).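 Note: score merges spot fluorescence intensity with its signal-to-noise ratio.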 The following applies: fluorescence 635 nm, higher = more signal.
Assay [2] can be described thus: probe aDKK1 binding to arrayed compounds – biochemical, biotinylated probe, 635/667 nm fluorescence, primary screen (AID 1099).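 Note: score merges 667nm spot fluorescence with signal to noise across triplicate slides.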 The following applies: small-molecule microarray, higher = more signal.
Assay [3] in a line: probe aCHRDL2 binding to arrayed compounds – biochemical, biotinylated probe, 635/667 nm fluorescence, primary screen (AID 1100). The following applies: small-molecule microarray, higher = more signal.
A short description of assay [4]: change in splice reporter luminescence, either direction, cell-based, HEK293, spliceosome inhibition project, primary screen (AID 1101).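 Note: HEK293 cells carrying a splicing-competent luciferase reporter gene; test concentration not given here.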 The conditions noted are these: HEK293 splicing luciferase reporter, 24 h, higher = more signal, called active from +8 up or from −8 down.
The target of assay [5] is Fibroblast growth factor 10 (Homo sapiens) (UniProt O15520). Briefly: compounds binding fibroblast growth factor 10 – biochemical, small-molecule microarray, 635 nm fluorescence, primary screen (AID 1102). The conditions noted are these: FGF10 binding, fluorescence 635 nm, higher = more signal.
For assay [6], the system named is glycogen synthase kinase-3 (GSK3A per assay name; protocol says GSK3B). Briefly: compounds binding glycogen synthase kinase-3 – biochemical, small-molecule microarray, 635 nm fluorescence, GSK3A, primary screen (AID 1103). Note: the record names both GSK3A and GSK3B. The conditions noted are these: fluorescence 635 nm, higher = more signal.
For assay [7], the target named is Epidermal growth factor receptor (Homo sapiens) (UniProt P00533). Briefly: compounds binding epidermal growth factor receptor – biochemical, small-molecule microarray, 635 nm fluorescence, primary screen (AID 1104).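 Note: score merges 667 nm emission intensity with spot signal to noise over triplicate slides.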 The following applies: EGFR binding, higher = more signal.
Assay [8] addresses Follistatin-related protein 3 (Homo sapiens) (UniProt O95633). Briefly: compounds binding follistatin-related protein 3 – biochemical, small-molecule microarray, 635 nm fluorescence, primary screen (AID 1105).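 Note: score merges emission near 667 nm and signal to noise per printed spot across three slides.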 The conditions noted are these: FSTL3 binding, higher = more signal.
In assay [9] the target is Dickkopf-related protein 1 (Homo sapiens) (UniProt O94907). Briefly: small molecules binding DKK1 protein – biochemical, small-molecule microarray, 635 nm fluorescence scan, primary screen (AID 1106).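 Note: score merges emission near 667 nm with signal to noise over three replicate slides.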 The following applies: higher = more signal.
Assay [10] deals with Inhibin beta A chain (activin A). Briefly: small molecules binding activin A – biochemical, small-molecule microarray, 635 nm fluorescence scan, primary screen (AID 1107).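 Note: mouse activin A protein probed at 4.33 µg/mL on printed slides; score merges bound-protein fluorescence near 667 nm with spot signal-to-noise.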 The conditions noted are these: INHBA, higher = more signal.
Assay [11] deals with Human papillomavirus type 1a protein E7 (residues 44-93). Briefly: small molecules binding HPV E7 44-93 – biochemical, small-molecule microarray, residues 44-93, 635 nm fluorescence, primary screen (AID 1108).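 Note: E7 fragment applied at 1 µg/mL in TBST for 1 h at 4 C; score combines spot fluorescence with its signal to noise ratio.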 The following applies: fluorescence 635 nm, higher = more signal.
A short description of assay [12]: hepatitis C replication reporter changes, two-sided – Huh7 cells, luciferase reporter, HCV replication inhibitor project, primary screen (AID 1109).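 Note: huh7 hepatoma cells harbouring a luciferase neomycin HCV replicon reporter; luciferase luminescence as measure of HCV replicon replication; test concentration not given here.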 The conditions noted are these: Huh7 HCV replicon luciferase reporter, 48 h; higher = more signal. Background: A reporter such as luciferase makes a cellular process visible.
Assay [13] concerns the target Left-right determination factor 2 (Homo sapiens) (UniProt O00292). Briefly: small molecules binding LEFTY2 protein – biochemical, small-molecule microarray, 635 nm fluorescence scan, primary screen (AID 1110). The following applies: higher = more signal.
Assay [14] has as its target Calmodulin-1 (Homo sapiens) (UniProt P0DP23). Briefly: small molecules binding calmodulin-1 with EGTA – biochemical, small-molecule microarray, Cy5-labelled CALM1, profiling panel (AID 1111).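 Note: labelled calmodulin applied in Tris saline Tween buffer holding calcium plus EGTA and DTT.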 The conditions noted are these: Cy5-CALM1 binding fluorescence, higher = more signal.
The target is the same in assay [15]. Briefly: small molecules binding Ca-loaded calmodulin-1 – biochemical, small-molecule microarray, Cy5-labelled CALM1, plus calcium, artefact control for SMM control-protein annotation, profiling panel (AID 1112).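 Note: score merges spot fluorescence with signal to noise from triplicate slides.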 The conditions noted are these: Cy5-CALM1 binding fluorescence, higher = more signal.
Assay [16] is described as follows: probe aWnt5a binding to arrayed compounds – biochemical, biotinylated probe, 635/667 nm fluorescence, primary screen (AID 1113).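 Note: score merges 667 nm fluorescence intensity with signal-to-noise per printed feature.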 The conditions noted are these: small-molecule microarray, higher = more signal.
The nature of assay [17]: probe aShh binding to arrayed compounds – biochemical, biotinylated probe, 635/667 nm fluorescence, primary screen (AID 1114).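 Note: probe is biotin-labelled aShh protein from a stem cell growth factor screen; measures binding of labelled protein to compounds printed on the slide; score merges feature fluorescence at 667 nm with signal-to-noise.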 The following applies: small-molecule microarray, higher = more signal.
A short description of assay [18]: probe aNog binding to arrayed compounds – biochemical, biotinylated probe, 635/667 nm fluorescence, primary screen (AID 1115).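 Note: probe is biotinylated aNog protein used at 0.15 µg/mL for 1 h at 4 C; z-score combines 667 nm fluorescence of each spot with its signal to noise.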 The conditions noted are these: small-molecule microarray, higher = more signal.
Assay [19] addresses Torsin-1A-interacting protein 1 (Homo sapiens) (UniProt Q5JTV8). Briefly: compound microarray binding of lysate hLAP1 – cell lysate, small-molecule microarray, COS7 lysate, 635/667 nm fluorescence, primary screen (AID 1116). The following applies: 635 nm fluorescence, higher = more signal.
Assay [20] concerns the target Alpha-bungarotoxin (Bungarus multicinctus) (UniProt P60615). Briefly: compounds binding labelled alpha-BTX control protein – biochemical, small-molecule microarray, Alexa647 label, 635/667 nm fluorescence, artefact control for SMM control protein annotation, profiling panel (AID 1117). The following applies: alpha-BTX-A647 binding fluorescence, higher = more signal.

The source made the active and inactive calls.

Left-right determination factor 2 (Homo sapiens), sequence (O00292 whole entry, looked up): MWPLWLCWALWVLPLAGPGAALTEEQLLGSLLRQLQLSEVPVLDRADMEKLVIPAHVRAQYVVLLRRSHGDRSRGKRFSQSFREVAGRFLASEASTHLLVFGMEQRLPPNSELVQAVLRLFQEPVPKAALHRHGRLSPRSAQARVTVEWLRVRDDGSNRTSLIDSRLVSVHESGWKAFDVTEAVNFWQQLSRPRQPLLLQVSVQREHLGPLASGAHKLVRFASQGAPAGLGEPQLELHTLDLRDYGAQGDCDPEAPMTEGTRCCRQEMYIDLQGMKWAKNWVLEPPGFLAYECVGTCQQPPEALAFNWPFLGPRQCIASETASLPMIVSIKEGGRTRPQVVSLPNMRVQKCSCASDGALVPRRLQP
Follistatin-related protein 3 (Homo sapiens), sequence (O95633 whole entry, looked up): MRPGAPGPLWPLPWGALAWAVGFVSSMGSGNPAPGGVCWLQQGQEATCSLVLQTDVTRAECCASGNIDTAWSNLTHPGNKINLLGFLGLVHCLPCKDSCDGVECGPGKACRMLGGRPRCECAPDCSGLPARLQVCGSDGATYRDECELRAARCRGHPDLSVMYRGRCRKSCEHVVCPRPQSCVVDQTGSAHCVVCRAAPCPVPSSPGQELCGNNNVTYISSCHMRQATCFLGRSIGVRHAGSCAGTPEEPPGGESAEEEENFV
Alpha-bungarotoxin (Bungarus multicinctus), sequence (P60615 whole entry, looked up): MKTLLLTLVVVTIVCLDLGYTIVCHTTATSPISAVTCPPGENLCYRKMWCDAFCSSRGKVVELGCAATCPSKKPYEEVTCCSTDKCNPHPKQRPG
Dickkopf-related protein 1 (Homo sapiens), sequence (O94907 whole entry, looked up): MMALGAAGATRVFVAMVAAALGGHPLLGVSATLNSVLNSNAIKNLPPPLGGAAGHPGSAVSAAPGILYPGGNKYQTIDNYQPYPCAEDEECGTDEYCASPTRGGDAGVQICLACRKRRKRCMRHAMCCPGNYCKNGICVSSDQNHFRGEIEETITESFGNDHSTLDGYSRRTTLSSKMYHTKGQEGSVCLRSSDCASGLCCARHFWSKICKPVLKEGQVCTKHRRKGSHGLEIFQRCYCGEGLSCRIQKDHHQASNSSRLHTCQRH
Fibroblast growth factor 10 (Homo sapiens), sequence (O15520 whole entry, looked up): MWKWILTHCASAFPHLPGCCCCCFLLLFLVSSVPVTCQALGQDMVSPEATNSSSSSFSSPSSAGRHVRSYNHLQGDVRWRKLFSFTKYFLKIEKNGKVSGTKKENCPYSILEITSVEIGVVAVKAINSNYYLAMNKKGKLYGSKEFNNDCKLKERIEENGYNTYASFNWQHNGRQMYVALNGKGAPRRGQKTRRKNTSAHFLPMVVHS
Epidermal growth factor receptor (Homo sapiens), sequence (P00533 whole entry, looked up): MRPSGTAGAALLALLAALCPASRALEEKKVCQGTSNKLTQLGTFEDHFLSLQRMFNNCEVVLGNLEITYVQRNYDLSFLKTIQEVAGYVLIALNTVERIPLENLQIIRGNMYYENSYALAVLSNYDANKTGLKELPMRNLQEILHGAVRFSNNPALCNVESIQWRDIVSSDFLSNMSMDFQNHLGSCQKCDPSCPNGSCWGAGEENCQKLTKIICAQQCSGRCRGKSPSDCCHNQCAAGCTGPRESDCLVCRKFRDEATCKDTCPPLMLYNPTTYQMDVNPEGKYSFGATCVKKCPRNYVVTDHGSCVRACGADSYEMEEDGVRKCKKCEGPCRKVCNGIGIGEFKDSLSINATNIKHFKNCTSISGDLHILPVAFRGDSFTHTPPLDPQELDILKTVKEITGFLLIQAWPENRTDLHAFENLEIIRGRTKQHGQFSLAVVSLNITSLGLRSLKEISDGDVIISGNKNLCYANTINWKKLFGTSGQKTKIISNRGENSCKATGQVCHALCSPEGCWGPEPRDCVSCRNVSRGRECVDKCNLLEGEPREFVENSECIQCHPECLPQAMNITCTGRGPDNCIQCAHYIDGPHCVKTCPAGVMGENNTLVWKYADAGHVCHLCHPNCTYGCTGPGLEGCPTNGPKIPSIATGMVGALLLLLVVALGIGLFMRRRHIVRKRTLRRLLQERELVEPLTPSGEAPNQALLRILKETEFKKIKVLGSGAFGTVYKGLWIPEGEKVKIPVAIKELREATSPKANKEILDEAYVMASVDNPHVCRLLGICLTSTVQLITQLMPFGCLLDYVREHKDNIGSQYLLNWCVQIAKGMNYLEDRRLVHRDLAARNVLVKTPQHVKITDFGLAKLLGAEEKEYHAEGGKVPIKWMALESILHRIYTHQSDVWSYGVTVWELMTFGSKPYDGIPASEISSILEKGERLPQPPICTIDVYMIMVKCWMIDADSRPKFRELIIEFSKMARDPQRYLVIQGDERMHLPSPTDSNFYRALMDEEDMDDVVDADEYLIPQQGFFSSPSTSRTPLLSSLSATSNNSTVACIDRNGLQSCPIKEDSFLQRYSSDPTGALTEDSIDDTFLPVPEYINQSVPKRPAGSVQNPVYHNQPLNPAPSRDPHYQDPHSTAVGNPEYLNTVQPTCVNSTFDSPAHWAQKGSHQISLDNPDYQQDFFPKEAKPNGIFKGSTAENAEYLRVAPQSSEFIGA
Torsin-1A-interacting protein 1 (Homo sapiens), sequence (Q5JTV8 whole entry, looked up): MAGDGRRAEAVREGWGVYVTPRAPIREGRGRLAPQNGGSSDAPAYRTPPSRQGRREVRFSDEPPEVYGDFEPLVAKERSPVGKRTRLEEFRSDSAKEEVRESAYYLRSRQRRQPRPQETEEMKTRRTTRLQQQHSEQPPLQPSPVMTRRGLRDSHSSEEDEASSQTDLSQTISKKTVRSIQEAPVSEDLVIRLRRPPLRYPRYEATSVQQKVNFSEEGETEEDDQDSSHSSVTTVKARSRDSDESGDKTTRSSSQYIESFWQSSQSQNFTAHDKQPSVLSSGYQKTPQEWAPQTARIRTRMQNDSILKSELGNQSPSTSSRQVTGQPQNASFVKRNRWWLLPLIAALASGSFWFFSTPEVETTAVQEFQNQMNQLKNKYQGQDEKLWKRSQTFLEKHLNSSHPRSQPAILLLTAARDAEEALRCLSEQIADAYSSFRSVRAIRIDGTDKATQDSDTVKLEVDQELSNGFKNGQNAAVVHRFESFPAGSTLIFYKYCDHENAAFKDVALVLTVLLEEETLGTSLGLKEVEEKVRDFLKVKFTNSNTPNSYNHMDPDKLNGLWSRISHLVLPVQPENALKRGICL

As to `CC(C)NC(=O)[C@@]1(C)c2ccccc2C(=O)N(Cc2cc(F)cc(C(F)(F)F)c2)[C@H]1c1ccc(CO)cc1`, the composite z-score in [1] came to 0.442; in assay [2], 0.574; in assay [3] it was 0.384; in [5], 1.27; in assay [6], 0.917; in [7], 0.655. The composite z-score in assay [8] is 0.57; in assay [9], -0.12; in [10], 0.858; in [11], 1.3; in [13], -0.0164; in assay [14], 0.304. Also, the composite z-score is 0.418 in assay [15]; -0.0165 in [16]; -0.121 in assay [17]; -0.347 in [18]; 0.363 in [19]; 1.16 in assay [20]. Besides, the z-score in [4] was -0.0501 (inactive); in assay [12] it was 0.0589.
Turning to `C[N+](C)(C)CCCCCCNC(=O)[C@@H]1C[C@@H]2C(=O)N3CCC[C@H]3C(=O)N2[C@@H]1c1cccc(OCCO)c1`, the composite z-score in assay [1] was 1.26; in [2], -0.303; in [3], 0.824; in assay [5], -0.0327; in assay [6], 0.586; in [7], 0.36. Besides, the composite z-score in [8] came to 0.476; in assay [9], 0.808; in [10], 1.03; in [11], 1.34; in assay [13] it was 0.385; in assay [14] it was 0.233. The composite z-score in assay [15] is -1.07; in assay [16] it was -0.197; in assay [17] it was 0.905; in assay [18] it was -0.238; in [19], -0.24; in [20] it was -0.0576. In addition, the figures for the z-score in assay [4] and in assay [12] were -0.739 (inactive) and 1.41, respectively.
With `CCN(CC)c1ccc(N2CC=CC34O[C@@H]5/C=C\CCC(C)OC(=O)C5[C@H]3C(=O)N(CCCO)[C@@H]4C2=O)cc1` (stereo not given in full), the composite z-score was 1.44 in assay [1]; -0.137 in assay [2]; 0.325 in assay [3]; -0.221 in [5]; -0.615 in assay [6]; -1.02 in assay [7]. In addition, the composite z-score is -0.777 in assay [8]; -0.492 in assay [9]; 1.01 in [10]; -0.0672 in assay [11]; -0.434 in assay [13]; -0.671 in assay [14]. Moreover, the composite z-score in assay [15] is -0.431; in assay [16] it was -0.128; in assay [17] it was 0.0469; in assay [18], -0.216; in assay [19], 0.581; in [20] it was -0.625. In addition, the z-score in assay [4] is 0.122 (inactive); in [12], -0.527.
With `C#C[C@@H]1Oc2ccccc2S(=O)(=O)N2CCC[C@H]12`, the composite z-score in [1] was -0.298; in [2], -0.105; in [3], -0.246; in [5], 0.111; in [6] it was -0.859; in assay [7] it was 0.304. The composite z-score was -0.0777 in assay [8]; 0.407 in assay [9]; 0.807 in [10]; -0.638 in assay [11]; 0.273 in assay [13]; -0.593 in assay [14]. The composite z-score was -0.867 in [15]; 0.0391 in assay [16]; 0.0893 in [17]; 0.186 in [18]; 0.237 in assay [19]; -0.302 in assay [20]. The z-score is 0.712 (inactive) in assay [4] and 0.206 in assay [12].
With `O=C1[C@H]2[C@H]3[C@H](O)[C@H](O)CC(=NO[C@@H]4O[C@H](CO)[C@@H](O)[C@H](O)[C@H]4O)[C@H]3CC[C@H]2C(=O)N1C1CCCCC1`, the composite z-score is 0.643 in assay [1]; 0.0533 in assay [2]; -0.0589 in assay [3]; 0.0041 in assay [5]; 0.266 in assay [6]; -0.0158 in [7]. The composite z-score in assay [8] was -0.182; in [9], -0.191; in assay [10], -1.65; in assay [11] it was 1.3; in assay [13], 0.271; in assay [14], -0.0656. Besides, the composite z-score in assay [15] was -0.0964; in [16], -0.0721; in assay [17], 0.0062; in assay [18], 0.604; in assay [19] it was 0.129; in assay [20], 0.0855. Moreover, the z-score in assay [4] was -0.381 (inactive); in assay [12] it was 0.524.

The record behind these values is PubChem BioAssay.
